# According to publication PMC11062922 (Nature Chemical Biology, 2023):
# Where two headings read alike, the source gives them in different places.
# Legend:
# Parameters in all cases: species or system human, MV4-11 + K-562 + COLO205 + SK-N-BE2 + OVCAR-8
# ZAK = conditions: read-out: apparent Kd, n = 1
# AKT1 = conditions: read-out: apparent Kd, n = 1
# AKT2 = conditions: read-out: apparent Kd, n = 1
# RIOK2 = conditions: read-out: apparent Kd, n = 1
# TGFBR1 = conditions: read-out: apparent Kd, n = 1
# EGFR = conditions: read-out: apparent Kd, compound concentrations: 100 nM and 1000 nM (sheet 'Samples'), n = 1
# EPHA1 = conditions: read-out: apparent Kd, n = 1
# FLT3 = conditions: read-out: apparent Kd, n = 1
# FRK = conditions: read-out: apparent Kd, n = 1
# LYN = conditions: read-out: apparent Kd, n = 1
# SRC = conditions: read-out: apparent Kd, compound concentrations: 100 nM and 1000 nM (sheet 'Samples'), n = 1
# ACVR1B = conditions: read-out: apparent Kd, n = 1
# ACVR1 = conditions: read-out: apparent Kd, n = 1
# CSK = conditions: read-out: apparent Kd, n = 1
# DDR1 = conditions: read-out: apparent Kd, n = 1
# SIK2 = conditions: read-out: apparent Kd, n = 1
# GSK3A = conditions: read-out: apparent Kd, compound concentrations: 100 nM and 1000 nM (sheet 'Samples'), n = 1
# GSK3B = conditions: read-out: apparent Kd, compound concentrations: 100 nM and 1000 nM (sheet 'Samples'), n = 1
# ACAD11 = conditions: read-out: apparent Kd; compound concentrations: 100 nM and 1000 nM (sheet 'Samples'), CATDS: 8.0770900756938508E-3; n = 1
# DYRK1A = conditions: read-out: apparent Kd, compound concentrations: 100 nM and 1000 nM (sheet 'Samples'), n = 1
# [1] = compound concentrations:100 nM and 1000 nM (sheet 'Samples')
compound,measurement,setting,value
Nc1nc(-c2cccnc2)c(-c2ccnc3ccccc23)s1 [GW684083X],potency estimated from few doses,ZAK; [1],1440 nM
Cc1cccc(-c2cc(-c3c[nH]nc3-c3ccccn3)ccn2)c1 [GW679395X],potency estimated from few doses,AKT1; [1],1770 nM
same,potency estimated from few doses,AKT2; [1],2340 nM
same,potency estimated from few doses,RIOK2; [1],1630 nM
same,potency estimated from few doses,TGFBR1; [1],2190 nM
Cl.Cl.Cl.c1ccc(Oc2ccc(Nc3ccnc4cc(-c5ccc(CN6CCNCC6)o5)ccc34)cc2)nc1.c1ccc(Oc2ccc(Nc3ccnc4cc(-c5ccc(CN6CCNCC6)o5)ccc34)cc2)nc1 [GW567142A],potency estimated from few doses,"AKT1; compound concentrations: 100 nM and 1000 nM (sheet 'Samples'), CATDS: 1.79490160981602E-2",1660 nM
same,potency estimated from few doses,"AKT2; compound concentrations: 100 nM and 1000 nM (sheet 'Samples'), CATDS: 1.7589072796327002E-2",1790 nM
same,potency estimated from few doses,EGFR; CATDS: 4.6801095990659902E-2,143 nM
same,potency estimated from few doses,"EPHA1; compound concentrations: 100 nM and 1000 nM (sheet 'Samples'), CATDS: 3.01720788002969E-2",372 nM
same,potency estimated from few doses,"FLT3; compound concentrations: 100 nM and 1000 nM (sheet 'Samples'), CATDS: 3.3367464965841198E-2",294 nM
same,potency estimated from few doses,"FRK; compound concentrations: 100 nM and 1000 nM (sheet 'Samples'), CATDS: 2.55518807835587E-2",566 nM
same,potency estimated from few doses,"LYN; compound concentrations: 100 nM and 1000 nM (sheet 'Samples'), CATDS: 2.5031582152460801E-2",598 nM
same,potency estimated from few doses,"RIOK2; compound concentrations: 100 nM and 1000 nM (sheet 'Samples'), CATDS: 1.8917557706548099E-2",1380 nM
same,potency estimated from few doses,SRC; CATDS: 6.9151530133692504E-2,70.8 nM
same,potency estimated from few doses,"ZAK; compound concentrations: 100 nM and 1000 nM (sheet 'Samples'), CATDS: 2.00291787525065E-2",1140 nM
CCN(CC)CCOc1ccc(Nc2ncc3cc(-c4c(Cl)cccc4Cl)c(=O)n(C)c3n2)cc1 [SB-601273],potency estimated from few doses,ACVR1B; [1],170 nM
same,potency estimated from few doses,ACVR1; [1],218 nM
same,potency estimated from few doses,CSK; [1],838 nM
same,potency estimated from few doses,DDR1; [1],165 nM
same,potency estimated from few doses,EPHA1; [1],2.59 nM
same,potency estimated from few doses,FLT3; [1],891 nM
same,potency estimated from few doses,FRK; [1],103 nM
same,potency estimated from few doses,LYN; [1],111 nM
same,potency estimated from few doses,SIK2; [1],55.3 nM
same,potency estimated from few doses,SRC; CATDS: 2.2831439455092799E-2,137 nM
same,potency estimated from few doses,TGFBR1; [1],270 nM
CC(C)c1nc(-c2cccc(NS(=O)(=O)c3ccccc3)c2)c(-c2ccnc(Nc3ccc4c(c3)CN(C)CC4)n2)s1 [GSK1649598A],potency estimated from few doses,"ACVR1B; compound concentrations: 100 nM and 1000 nM (sheet 'Samples'), CATDS: 1.6553743316138101E-2",628 nM
same,potency estimated from few doses,"ACVR1; compound concentrations: 100 nM and 1000 nM (sheet 'Samples'), CATDS: 1.3619919375172601E-2",1250 nM
same,potency estimated from few doses,"CSK; compound concentrations: 100 nM and 1000 nM (sheet 'Samples'), CATDS: 1.8899514592430999E-2",433 nM
same,potency estimated from few doses,"DDR1; compound concentrations: 100 nM and 1000 nM (sheet 'Samples'), CATDS: 1.30172526981645E-2",1520 nM
same,potency estimated from few doses,EGFR; CATDS: 2.2005426873151199E-2,298 nM
same,potency estimated from few doses,"FRK; compound concentrations: 100 nM and 1000 nM (sheet 'Samples'), CATDS: 2.08537323275855E-2",338 nM
same,potency estimated from few doses,"LYN; compound concentrations: 100 nM and 1000 nM (sheet 'Samples'), CATDS: 2.0380924471609701E-2",358 nM
same,potency estimated from few doses,"SIK2; compound concentrations: 100 nM and 1000 nM (sheet 'Samples'), CATDS: 1.6344481967555599E-2",653 nM
same,potency estimated from few doses,SRC; CATDS: 1.45663528778369E-2,960 nM
same,potency estimated from few doses,"ZAK; compound concentrations: 100 nM and 1000 nM (sheet 'Samples'), CATDS: 1.7977927791487699E-2",495 nM
Cn1cc(C2=C(c3cn(CCCO)c4ccccc34)C(=O)NC2=O)c2ccccc21 [RO0317377-000],potency estimated from few doses,GSK3A; CATDS: 0.248455440441466,311 nM
same,potency estimated from few doses,GSK3B; CATDS: 0.25409844627903599,301 nM
CS(=O)(=O)CCNCc1ccc(-c2ccc3ncnc(Nc4ccc(OCc5cccc(F)c5)c(C(F)(F)F)c4)c3c2)o1 [GW576484X],potency estimated from few doses,"AKT1; compound concentrations: 100 nM and 1000 nM (sheet 'Samples'), CATDS: 4.8644382119909499E-2",2100 nM
same,potency estimated from few doses,"AKT2; compound concentrations: 100 nM and 1000 nM (sheet 'Samples'), CATDS: 4.5987801057845099E-2",2420 nM
same,potency estimated from few doses,EGFR; CATDS: 4.6980711652152798E-2,2290 nM
same,potency estimated from few doses,"RIOK2; compound concentrations: 100 nM and 1000 nM (sheet 'Samples'), CATDS: 5.8358702635658101E-2",1410 nM
O=C1N=C(NCc2cccs2)SC1Cc1ccc2ncccc2c1 (stereo not shown) [RO4629078-000],potency estimated from few doses,ACAD11,1250 nM
same,potency estimated from few doses,"ACVR1; compound concentrations: 100 nM and 1000 nM (sheet 'Samples'), CATDS: 8.2545547739811299E-3",1160 nM
same,potency estimated from few doses,"CSK; compound concentrations: 100 nM and 1000 nM (sheet 'Samples'), CATDS: 1.22881462523177E-2",419 nM
same,potency estimated from few doses,"EPHA1; compound concentrations: 100 nM and 1000 nM (sheet 'Samples'), CATDS: 1.25959830755684E-2",398 nM
same,potency estimated from few doses,"FLT3; compound concentrations: 100 nM and 1000 nM (sheet 'Samples'), CATDS: 7.9273479759833908E-3",1330 nM
same,potency estimated from few doses,"FRK; compound concentrations: 100 nM and 1000 nM (sheet 'Samples'), CATDS: 9.6278136963786204E-3",738 nM
same,potency estimated from few doses,GSK3A; CATDS: 2.0180819092640301E-2,174 nM
same,potency estimated from few doses,GSK3B; CATDS: 1.6634751009670601E-2,238 nM
same,potency estimated from few doses,"LYN; compound concentrations: 100 nM and 1000 nM (sheet 'Samples'), CATDS: 9.9981449743306808E-3",670 nM
same,potency estimated from few doses,"SIK2; compound concentrations: 100 nM and 1000 nM (sheet 'Samples'), CATDS: 1.2411552216362301E-2",411 nM
same,potency estimated from few doses,SRC; CATDS: 1.3307336951607501E-2,357 nM
CN1C(=O)c2ccccc2N(C)c2nc(Nc3cnn(C4CCNCC4)c3)ncc21 [XMD-17-51],potency estimated from few doses,"ACVR1B; compound concentrations: 100 nM and 1000 nM (sheet 'Samples'), CATDS: 2.1196121470028601E-2",383 nM
same,potency estimated from few doses,"ACVR1; compound concentrations: 100 nM and 1000 nM (sheet 'Samples'), CATDS: 1.6735726463305099E-2",805 nM
same,potency estimated from few doses,"DDR1; compound concentrations: 100 nM and 1000 nM (sheet 'Samples'), CATDS: 1.7451025116255701E-2",697 nM
same,potency estimated from few doses,"SIK2; compound concentrations: 100 nM and 1000 nM (sheet 'Samples'), CATDS: 2.05809527554131E-2",416 nM
same,potency estimated from few doses,SRC; CATDS: 1.6357706357996601E-2,875 nM
same,potency estimated from few doses,"TGFBR1; compound concentrations: 100 nM and 1000 nM (sheet 'Samples'), CATDS: 2.2276499347081799E-2",333 nM
COc1ccccc1CCNC1=NC(=O)/C(=C/c2ccc3ncccc3c2)S1 [RO4503316-000],potency estimated from few doses,DYRK1A; CATDS: 0.20132255504791199,128 nM
O=C1N=C(NCCc2cccc(Cl)c2)S/C1=C\c1ccc2ncccc2c1 [RO4509201-000],potency estimated from few doses,DYRK1A; CATDS: 6.6454923664205107E-2,945 nM
same,potency estimated from few doses,"FLT3; compound concentrations: 100 nM and 1000 nM (sheet 'Samples'), CATDS: 6.3899678732730503E-2",1060 nM
COc1ccc(-n2cnc3c(N)ncnc32)cc1 [SKF-97236],potency estimated from few doses,"FLT3; compound concentrations: 100 nM and 1000 nM (sheet 'Samples'), CATDS: 0.20462680651790399",598 nM
Cc1ccc(O)cc1Nc1ccnc2cc(-c3ccccn3)ccc12.Cl [GW440139A],potency estimated from few doses,"ACVR1B; compound concentrations: 100 nM and 1000 nM (sheet 'Samples'), CATDS: 0.14783179697021401",9.88 nM
same,potency estimated from few doses,"ACVR1; compound concentrations: 100 nM and 1000 nM (sheet 'Samples'), CATDS: 2.9577067141002798E-2",556 nM
same,potency estimated from few doses,"EPHA1; compound concentrations: 100 nM and 1000 nM (sheet 'Samples'), CATDS: 6.90247660864724E-2",38.9 nM
same,potency estimated from few doses,"TGFBR1; compound concentrations: 100 nM and 1000 nM (sheet 'Samples'), CATDS: 4.4422303259643102E-2",115 nM
Cc1cccc(Nc2nc(NCCN)ncc2C(N)=O)c1 [GSK1292139B],potency estimated from few doses,"SIK2; compound concentrations: 100 nM and 1000 nM (sheet 'Samples'), CATDS: 8.4015516979832894E-2",925 nM
CCc1nc(-c2cccc(N(C)S(=O)(=O)c3ccccc3)c2)c(-c2ccnc(Nc3ccc(N4CCN(C(C)=O)CC4)nc3)n2)s1 [GSK1645895A],potency estimated from few doses,"ZAK; compound concentrations: 100 nM and 1000 nM (sheet 'Samples'), CATDS: 0.12983068767625999",2300 nM
O=C1N=C(NCCc2ccccn2)S/C1=C\c1ccc2ncccc2c1 [RO4508346-000],potency estimated from few doses,DYRK1A; CATDS: 0.223400824962835,127 nM
